Measured values as given in PubChem BioAssay AID485364 (National Center for Advancing Translational Sciences (NCATS), 2010).
Among all 360,000 compounds or so, about 11,000 (3.1%) were called active. Entries that show only a call come without a potency. Roughly 4% stayed inconclusive and do not appear here. Calls come from the whole dose curve; as a rule, active = well fitted inhibition curve with a large enough effect; inconclusive = small, poorly fitted or top-dose-only effect; inactive = no such curve, though single readings can be large or run the other way. This excerpt belongs to a sample that is enriched for actives.

What follows are compounds tested against Schistosoma mansoni thioredoxin glutathione reductase (TGR) (UniProt Q962Y6) (assay: qHTS Assay for the Inhibitors of Schistosoma Mansoni Peroxiredoxins). Conditions: purified TGR, DTNB reduction, TNB absorbance 405 nm; series mostly up to 114 µM.
Description: Schistosomiasis is a major neglected tropical disease that currently affects over 200 million. It is caused by different species of flatworms, such as Schistosoma mansoni. Over the last century, drugs to treat the disease have evolved from potassium antimonyl tartrate, artemisinin, oxamniquine, to praziquantel, with praziquantel remaining the universally-used single drug of choice over the past three decades. However, transmission rates have changed little with praziquantel, and there is evidence for the development of drug resistant parasites. Because there is currently no suitable alternative therapy available, there is an urgent need to identify new targets and drugs for schistosomiasis treatment. Thioredoxin glutathione reductase (TGR), one uniquely positioned S. mansoni enzyme, has been identified as a major component of the worms' distinct and compressed antioxidant "firewall". TGR is a multifunctional enzyme that catalyzes the interconversion between reduced and oxidized forms of both glutathione (GSH) and thioredoxins, thus making it an attractive new antiparasitic target. Recently, a quantitative high-throughput screen of the NIH Molecular Libraries Small Molecule Repository (MLSMR, ~71K at the time of the screen in 2007) was performed using an assay that targeted both TGR and peroxiredoxin2 (Prx2, an H2O2-reducing enzymatic component of the S. mansoni redox "firewall") by following the decrease of NADPH fluorescence. […] Additional mechanistic link between exogenous NO donation and parasitic injury for the oxadiazole-2-oxide class of compounds was also expanded and better defined. Although the screen addressed both TGR and Prx2, the assay required post-screen target deconvolution for further characterization of the actives. In addition, the fluorescence assay was also subject to fluorescence interference from compound library members. We have developed a 1536-well-based kinetic HTS assay to address TGR alone. The assay followed the reduction of 5, 5'-dithiobis (2-nitrobenzoic acid) (DTNB) (Ellman's reagent) by NADPH and measured the increase in absorbance at 412 nm of the reaction product, TNB. […] This assay format can be used to screen the current MLSMR collection (with >300K compounds available) to find novel TGR inhibitors. Furoxan is a good choice to serve as a positive control in the primary HTS assay.
Three microliters of reagents (100 uM NADPH and 20 nM TGR or 100 uM NADPH as no-enzyme control) were dispensed into 1,536-well black clear-bottomed plates. Compounds (23 nL) were transferred via Kalypsys pin tool equipped with 1536-pin array (10 nL slotted pins, V&P Scientific, San Diego, CA). The plates were then be incubated for 15 min at room temperature, and 1 uL aliquot of 500 uM NADPH were added, immediately followed by a 1 uL aliquot of 15 mM DTNB to start the reaction. The plate was transferred to a ViewLux high-throughput CCD imager (Perkin-Elmer, Wellesley, MA) where kinetic measurements of the TNB absorbance were acquired using a 405 excitation filter. Throughout the screen, reagent bottles and all liquid lines were made light-tight to minimize reagent degradation. All screening operations were performed on a fully integrated robotic system (Kalypsys, San Diego, CA) containing one RX-130 and two RX-90 anthropomorphic robotic arms (Staubli, Duncan, SC). Library plates were screened starting from the lowest and proceeding to the highest concentration, and a "double-dipping" step of the highest concentration was required to access higher concentrations of compounds. Vehicle-only plates, with DMSO being pin-transferred to the entire column 5-48 compound area, were inserted uniformly at the beginning and the end of each library in order to monitor for and record any shifts in the background, which can be affected by reagent dispensers or loss in enzyme activity overtime. […]
Note: nearly all actives have a fitted effect of over 60% in size.
Potency is the fitted concentration of half-maximal effect.

| SMILES | Potency |
| --- | --- |
| Cn1c(SCc2c(F)cccc2Cl)nnc1-c1cnccn1 | inactive |
| COc1ccccc1N(C(=O)Cn1nnc2ccccc21)C(C(=O)NCc1ccco1)c1ccc(C)o1 (centres undefined) | 44.7 µM (active) |
| COC(=O)CNC(c1ccccc1Cl)c1cc(Br)ccc1NC(=O)CCN1CCOCC1 (centres undefined) | 25.1 µM (active) |
| Cc1cccc(N(CC(=O)N2CCOCC2)S(C)(=O)=O)c1 | inactive |
| CCOc1ccc(S(=O)(=O)c2cn(Cc3ccccc3)c3ccc(OCC)cc3c2=O)cc1 | inactive |
| O=C(CSc1nccn1Cc1ccc(F)cc1)NCc1ccccc1 | inactive |
| CCN1CCN(c2cc(C)c3cc(NC(=O)c4cc(Cl)ccc4OC)ccc3n2)CC1 | inactive |
| CCOc1cc(/C=C(\C#N)C(=O)Nc2ccccc2C)ccc1OCc1cc(=O)n2nc(CC)sc2n1 | inactive |
| CCCNC(=S)N1CCC(NC(=O)c2ccc(OC)cc2)CC1 | inactive |
| CC1CN(C(=O)N2CCC(C(=O)NCc3cccs3)CC2)c2ccccc2O1 (centres undefined) | inactive |
| CC(NC(=O)c1cc(Sc2ccc(F)cc2F)nc2ccccc12)c1ccccc1 (centres undefined) | inactive |
| CCOC(=O)c1cccc(NC(=O)Cn2cnc3nc4c(cc3c2=O)CCCC4)c1 | inactive |
| O=C(Nc1ccc(N2CCOCC2)cc1)c1ccc2c(c1)OCO2 | inactive |
| COc1ccc(-n2c(SC)nc3sc4c(c3c2=O)CCN(C(C)=O)C4)cc1 | inactive |
| CCC(Sc1nnc(-c2ccc(OC)cc2)c(-c2ccc(OC)cc2)n1)C(=O)NC1CCCCC1 (centres undefined) | inactive |
| Cc1ccccc1CN1CCC(CNC(=O)c2cc3ccc4cccnc4c3[nH]2)CC1 | inactive |
| O=C(/C=C/NNC(=O)c1cccc(Br)c1)c1ccccc1 | inactive |
| Cc1ccc(N(CC(=O)NCc2ccc(Cl)cc2)S(=O)(=O)N(C)C)cc1 | inactive |
| Cc1ccccc1OCc1nc2c3cnn(-c4ccccc4F)c3ncn2n1 | inactive |
| COc1ccc(CNC(=O)CS(=O)Cc2nc(-c3cccc(C)c3)oc2C)cc1 (centres undefined) | inactive |
| COc1ccc(Br)cc1CNC(=O)c1cc(=O)[nH]c2ccc(S(=O)(=O)N3CCCC3)cc12 | inactive |
| CCOC(=O)c1cc(-c2ccc(OC)c(S(=O)(=O)Nc3ccc(OC)cc3OC)c2)on1 | inactive |

| SMILES | Potency |
| --- | --- |
| CCOC(=O)c1c(N)n(-c2cccc(C)c2C)c2nc3ccccc3nc12 | inactive |
| COc1ccc(N2CCN(C(=O)CSCc3nc(-c4ccccc4Cl)oc3C)CC2)cc1 | inactive |
| CC(C)c1nc(CNC(=O)CC2C(=O)NCCN2Cc2ccoc2)cs1 (centres undefined) | 35.5 µM (active) |
| CNc1ccc(-c2nc(-c3ccccc3C)no2)cc1[N+](=O)[O-] | inactive |
| CCc1ccc(N(CC)C(=O)CCn2cnc3onc(-c4ccc(F)cc4)c3c2=O)cc1 | inactive |
| COC(=O)c1ccc(/C=C2/C(=O)Oc3ccccc32)cc1 | inactive |
| Cc1cccc(NC(=O)c2ccc3nc(C(C)C)oc3c2)c1C | inactive |
| CC(CNC(=O)c1nnc(Cc2cccc(F)c2)o1)c1ccccc1 (centres undefined) | inactive |
| Cc1cccc(-n2ncc(C(=O)N3CCc4ccccc4C3)c2C2CCN(C(=O)OC(C)(C)C)CC2)c1 | inactive |
| COc1ccc2c(c1)c(N1CCCC1=O)c(C(=O)Nc1ccc(OC)c(Cl)c1)n2C | inactive |
| O=C(NCCc1ccccc1)C(=O)NCC(c1ccco1)S(=O)(=O)c1ccccc1 (centres undefined) | inactive |
| Nn1c(SCC(=O)Nc2nccs2)nnc1-c1ccco1 | inactive |
| CCOC(=O)c1ccc(-c2ccc(/C=C(\C#N)C(=O)Nc3ccc(C)cc3)o2)cc1 | inactive |
| O=C1CC(N2CCN(c3ccc(F)cc3)CC2)C(=O)N1c1ccccc1 (centres undefined) | 50.1 µM (active) |
| CC(=O)c1nn(-c2ccc(OC(F)(F)F)cc2)nc1Nc1ccccc1 | inactive |
| Cc1cccc(C)c1NC(=O)CCCSc1nnc(-c2ccco2)n1-c1ccccc1 | 89.1 µM (active) |
| Cc1ccc(-c2nn(CCC(=O)Nc3ccc(OC(F)(F)F)cc3)c(=O)c3ccccc23)cc1 | inactive |
| COc1ccc(C(=O)C[n+]2ccc(C)cc2)cc1 | inactive |
| O=C(CSCc1ccccc1)Nc1ccccc1 | inactive |
| CN(CC(=O)Nc1cccc(C(F)(F)F)c1)S(=O)(=O)c1cccs1 | inactive |
| CCCC(NS(=O)(=O)c1ccc(OC)cc1)C(=O)O (centres undefined) | inactive |
| CCOc1ccc(OCC)c(NS(=O)(=O)c2ccc3[nH]c(=O)ccc3c2)c1 | inactive |

| SMILES | Potency |
| --- | --- |
| C=CCNC(=O)/C(=C\c1cccc([N+](=O)[O-])c1)NC(=O)c1ccccc1 | inactive |
| CCOC(=O)c1ccc(N2C(=O)c3n[nH]c(C)c3C2c2ccc(O)c(OC)c2)cc1 (centres undefined) | 11.2 µM (active) |
| COc1ccc(Nc2ncc(C(=O)Nc3cc(C)ccc3OC)c3ccccc23)cc1 | inactive |
| CN1C(=O)c2ccccc2Sc2ccc(NC(=O)Cc3ccc(Cl)cc3)cc21 | inactive |
| Cc1c2cnn(CC(=O)NCCCN3CC(C)CC(C)C3)c(=O)c2c(C)n1Cc1ccc(Cl)cc1 (centres undefined) | inactive |
| COc1ccc(C2C3=C(CCCC3=O)N(CC(=O)O)C3=C2C(=O)CCC3)cc1 | inactive |
| CCOc1ccc(CNC(=O)C2CCC(=O)N2C2CCCC2)cc1OC (centres undefined) | inactive |
| COc1ccc(C2CC(=O)N(Cc3ccccc3C)c3c2c(C)nn3-c2nc(C)cc(C)n2)c(OC)c1 (centres undefined) | inactive |
| Cc1ccc(Cn2cc(CCC(=O)NCc3ccc(OC(C)C)cc3)c3ccccc32)cc1 | inactive |
| CCc1ccc(NC(=O)CCS(=O)(=O)c2cc3c(cc2Cl)NC(=O)CO3)cc1 | inactive |
| O=C(O)CCn1cc(C=C2C(=O)NC(=S)NC2=O)c(-c2cccc(Br)c2)n1 | 31.6 µM (active) |
| Cc1nnc(SCC2=C(C(=O)O)N3C(=O)C(NC(=O)Cn4nc(C)c(Cl)c4C)C3SC2)s1 (centres undefined) | 10 µM (active) |
| O=c1[nH]c2ccccc2n2c(-c3ccccc3)nnc12 | 0.1 µM (active) |
| CC(C)OCCCNC(=O)c1ccc(C2SCC(=O)N2Cc2ccco2)cc1 (centres undefined) | 25.1 µM (active) |
| CCOc1ccc(C2C(C(=O)Nc3ccc(Cl)cc3)=C(C)Nc3nc(C(F)(F)F)nn32)cc1 (centres undefined) | inactive |
| COc1ccc(N2C(=O)/C(=C/c3ccco3)C(=O)NC2=S)cc1 | 14.1 µM (active) |
| COc1ccc(C(=O)NC2CCCc3c2cnn3-c2cccc(C)c2C)c(OC)n1 (centres undefined) | inactive |
| c1coc(-c2nc3nc4ccccc4n3nc2-c2ccco2)c1 | 44.7 µM (active) |
| Cc1cc(NS(=O)(=O)c2ccc(NC(=O)c3ccccc3C)cc2)nc(C)n1 | inactive |
| COc1cccc(NC(=O)c2csnn2)c1 | inactive |
